Measured values published in the supplement of paper PMC7801607.

Assays:
CHO = experiment: % viability of CHO cells (MTT); higher = less toxic; settings: 48 h
In short: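 Percent viability of CHO cells, relative to untreated cells, was read colorimetrically by tetrazolium (MTT) assay. Cells were seeded at 10^6 cells/well and treated for 48 h with compound at 2 or 20 µM in fresh medium.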

HepG2-A16-CD81 = experiment: % inhibition of HepG2 viability (CellTiter-Glo); higher = more toxic; settings: 5 µM
[1] = tested on: Plasmodium falciparum NF54 stage IV/V gametocytes; experiment: % inhibition of gametocyte viability (PrestoBlue); higher = more inhibition; settings: 48 h
In short: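 Stage IV/V NF54 gametocytes were exposed to compound at 1 or 5 µM for 48 h at 37 °C under stationary, hypoxic conditions, then read by PrestoBlue fluorescence at 612 nm. The percent inhibition of gametocyte viability was normalised to vehicle and kill controls from one run.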

[2] = tested on: Plasmodium falciparum NF54 asexual blood stage; experiment: % inhibition of asexual blood stage proliferation (pLDH); higher = more inhibition; settings: 72 h
In short: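 Ring-stage cultures of Plasmodium falciparum NF54 at 1% haematocrit and 2% parasitaemia were treated with compound at 2 or 20 µM in 96-well plates and kept for 72 h at 37 °C under 4% CO2, 3% O2 and 93% N2. Parasite survival was measured by the parasite lactate dehydrogenase assay, read colorimetrically at 620 nm. Percent inhibition of asexual proliferation was calculated relative to control wells, and the screen was carried out on two separate occasions.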

[3] = tested on: Plasmodium falciparum NF54 stage IV/V gametocytes; experiment: % inhibition of gametocyte viability (ATP bioluminescence); higher = more inhibition; settings: 24 h
In short: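 Stage IV/V NF54 gametocytes were enriched on density gradients and seeded at 30,000 per well in 96-well plates with compound at 1 or 5 µM. Plates were incubated for 24 h at 37 °C. ATP was measured with the Promega BacTiter Glo bioluminescence system. Percent inhibition of gametocyte viability was normalised to DMSO and kill controls from a single run.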

[4] = tested on: Plasmodium falciparum NF54 stage IV/V gametocytes; experiment: % inhibition of gametocyte viability (luciferase reporter); higher = more inhibition; settings: 48 h
In short: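 Percent inhibition came from luminescence and was normalised to controls in a single run. Gametocytes (stage IV/V, NF54-Pfs16-GFP-Luc line, 2% gametocytaemia, 2% haematocrit) were treated with compound at 1 or 5 µM and incubated for 48 h at 37 °C without agitation under hypoxia. Readings used 30 µL lysate with 30 µL Promega luciferin substrate on a GloMax-Multi+ reader, integrating for 10 s.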

[5] = tested on: Plasmodium berghei ANKA liver stage in HepG2-A16-CD81; experiment: % inhibition of liver stage parasite viability (luciferase); higher = more inhibition; settings: 5 µM; 48 h
Procedure: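 Single-concentration screen of the MMV Pandemic Response Box. P. falciparum NF54 asexual blood stages: pLDH assay, 72 h at 37 °C, 2 and 20 µM, n=2. Stage IV/V gametocytes (NF54): luciferase reporter (NF54-Pfs16-GFP-Luc, 48 h), ATP bioluminescence (24 h) and PrestoBlue (48 h) at 1 and 5 µM, n=1. P. berghei liver stage (luciferase in HepG2-A16-CD81, 48 h post infection) at 5 µM, n=4. All normalised to DMSO and kill controls as % inhibition.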
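Throughout, for % inhibition of HepG2 viability (CellTiter-Glo): HepG2-A16-CD81 hepatoma cells plated as in the liver-stage assay but without sporozoites, with DMSO wells as negative and 25 µM puromycin as positive control.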

SMILES | % viability of CHO cells (CHO; 2 µM) [%] | % viability of CHO cells (CHO; 20 µM) [%] | % inhibition of HepG2 viability (HepG2-A16-CD81) [%] | % inhibition of gametocyte viability ([1]; 1 µM) [%] | % inhibition of gametocyte viability ([1]; 5 µM) [%] | % inhibition of asexual blood stage proliferation ([2]; 2 µM) [%] | % inhibition of asexual blood stage proliferation ([2]; 20 µM) [%] | % inhibition of gametocyte viability ([3]; 1 µM) [%] | % inhibition of gametocyte viability ([3]; 5 µM) [%] | % inhibition of gametocyte viability ([4]; 1 µM) [%] | % inhibition of gametocyte viability ([4]; 5 µM) [%] | % inhibition of liver stage parasite viability [5] [%]
NC(=O)c1ccc(I)c([N+](=O)[O-])c1 | 110 | 112 | 14.3 | 17.8 | 30.4 | 1.16 | 51.2 | < 0 | < 0 | 0.24 | < 0 | 20.9
c1ccc(Cn2c(-c3ccccn3)nc3ccccc32)cc1 | 75.8 | 117 | 1.97 | -0.335 | 3.56 | 5.52 | 19.5 | < 0 | < 0 | < 0 | 11.3 | -11
CCOc1noc2cc(OCCC3CCN(c4ccc(C)nn4)CC3)ccc12 | 66.5 | 58 | 1.58 | 16.1 | 23.3 | 84.1 | 70.5 | 6.06 | 0.657 | 6.47 | 5.12 | 27.3
CN1c2ccc(Cl)cc2N(c2ccccc2)C(=O)c2cn(Cc3ccc(CN4CCOCC4)cc3)nc21 | 90.9 | 69.1 | -4.81 | 18.2 | 30.1 | 0.489 | 23.7 | 0.0957 | < 0 | 15.5 | 0.583 | 38.6
CN(C/C=C/C#CC(C)(C)C)Cc1cccc2ccccc12 | 101 | 117 | -4.35 | < 0 | < 0 | -1.71 | 61.2 | < 0 | < 0 | < 0 | < 0 | 29.1
Cc1c(CN(C)C(=O)/C=C/c2cnc3c(c2)C(C)(C)C(=O)N3)oc2ccccc12 | 105 | 87.2 | 9.28 | < 0 | 9.55 | 13.1 | 78.8 | < 0 | < 0 | < 0 | 15.2 | 11.2
COc1ccc(NC(=O)CC2Sc3ncnn3C2=O)cc1 (stereo not given) | 99.9 | -0.591 | 10.8 | < 0 | 2.6 | 29.9 | 26.3 | 0.572 | 16.9 | < 0 | 15.3 | 34.5
O=C(c1ccc(F)cc1)N1CCN2C(=O)c3ccccc3C12c1ccccc1 (stereo not given) | 116 | 109 | -0.867 | 13.1 | 10.8 | 37.1 | 83.7 | < 0 | < 0 | < 0 | < 0 | 26
NC(=O)c1ccccc1NC(=O)c1ccc(C(=O)Nc2ccccc2C(N)=O)cc1 | 87.5 | 120 | 0.348 | < 0 | < 0 | 5.85 | 13.6 | < 0 | < 0 | < 0 | 0.0831 | 42
O=S(=O)(Nc1ccc(O)cc1)c1cccc2cccnc12 | 91.3 | 104 | 0.07 | < 0 | < 0 | 28.2 | 52.4 | < 0 | < 0 | < 0 | < 0 | -2.62
COCCn1cnc2c(=O)[nH]c(Nc3ccccc3)nc21 | 103 | 63.9 | 5.25 | < 0 | 0.985 | 28.3 | 62.8 | 7.08 | 5.85 | 14.5 | 5.09 | 7.54
CCc1cc(Cc2cnc(N)nc2N)cc2c1N(C)CCC2C (stereo not given) | 96.1 | 110 | 7.88 | < 0 | < 0 | 16.7 | 95.1 | < 0 | < 0 | < 0 | < 0 | 7.3
C=CCN(C(=O)OCc1ccc([N+](=O)[O-])cc1)C1CCN(CC[C@](C)(CN(C)S(=O)(=O)c2ccccc2)c2ccccc2)CC1 | 129 | 122 | -6.75 | 4.29 | 13.4 | 59.7 | 78.9 | < 0 | 32 | 2.56 | < 0 | 42.2
CCCCCc1ccc(C(=O)NCCn2cc(CCCCCc3cnc(N)[nH]3)nn2)cc1 | 125 | 153 | 2.88 | < 0 | 63.4 | 72.9 | 96.5 | < 0 | < 0 | < 0 | < 0 | 37.7
COc1nc2ccc(Br)cc2cc1[C@@H](c1ccccc1)[C@@](O)(CCN(C)C)c1cccc2ccccc12 | 107 | 140 | -0.302 | < 0 | < 0 | 82.9 | 101 | < 0 | 49.3 | 14.4 | 19.2 | 31.1
CN(C(=O)C1(c2ccc(Cl)cc2)CCC1)c1ccccc1 | 105 | 102 | -4.47 | 17.1 | 17.3 | 10.7 | 59 | < 0 | < 0 | < 0 | 1.35 | 3.18
O=C(O)C[C@H]1CC[C@H](c2ccc(-c3ccc(Nc4ccc(C(F)(F)F)nc4)cn3)cc2)CC1 | 115 | 77.1 | 4.22 | 24.3 | 3.88 | 24.2 | 39.5 | 7.64 | 6.34 | < 0 | < 0 | 39.5
Cc1cc(Nc2ccc(F)cc2)nc(SCc2nc3ccccc3[nH]2)n1 | 91.4 | 101 | 4.62 | 19 | 32.7 | -9.36 | -3.55 | 1.25 | 33.8 | < 0 | < 0 | 25.6

SMILES | % viability of CHO cells (CHO; 2 µM) [%] | % viability of CHO cells (CHO; 20 µM) [%] | % inhibition of HepG2 viability (HepG2-A16-CD81) [%] | % inhibition of gametocyte viability ([1]; 1 µM) [%] | % inhibition of gametocyte viability ([1]; 5 µM) [%] | % inhibition of asexual blood stage proliferation ([2]; 2 µM) [%] | % inhibition of asexual blood stage proliferation ([2]; 20 µM) [%] | % inhibition of gametocyte viability ([3]; 1 µM) [%] | % inhibition of gametocyte viability ([3]; 5 µM) [%] | % inhibition of gametocyte viability ([4]; 1 µM) [%] | % inhibition of gametocyte viability ([4]; 5 µM) [%] | % inhibition of liver stage parasite viability [5] [%]
O=C(NCc1ccc2c3c(cccc13)C(=O)N2)c1cccs1 | 135 | 156 | 1.86 | < 0 | < 0 | 6.3 | 16 | < 0 | < 0 | < 0 | 16.9 | 17.9
Nc1nc(Nc2ccc3nc(-c4ccc(F)cc4)cc(N)c3c2)cc(-c2ccccc2)n1 | -4.05 | -8.47 | -4.55 | 32.5 | 84.6 | 83 | 96.9 | 95.5 | 95 | 98.5 | 98.6 | 13.6
COc1cccc(N2CCN(C3=Nc4c(F)cccc4[C@H](CC(=O)O)N3c3cc(C(F)(F)F)ccc3OC)CC2)c1 | 90.8 | 116 | 5.59 | 11.1 | 1.05 | 22.9 | 84.4 | < 0 | < 0 | < 0 | 6.89 | 21.2
CCN(CC)CCCC(C)Nc1ccnc2cc(Cl)ccc12 (stereo not given) | 95.9 | 76.9 | 8.97 | 16.9 | 6 | 85.8 | 99.8 | < 0 | < 0 | 29.7 | 5.51 | 14.3
CC1(C)CC(NC(=O)C(=O)Nc2ccc(Cl)cc2)CC(C)(C)N1 | 87.7 | 57.9 | -9.07 | 22.5 | 17.1 | -0.102 | 60.5 | 0.497 | 3.94 | 3.24 | 13.9 | 31.6
Cc1c(N)cccc1Cn1ccc(OCCc2cccs2)cc1=O | 240 | 54.9 | 5.54 | < 0 | < 0 | 6.4 | 22.2 | 0.516 | < 0 | < 0 | < 0 | 17
CSc1ccc2c(c1)C(N1CCN(C)CC1)Cc1ccccc1S2 (stereo not given) | 90.7 | 137 | -7.96 | < 0 | < 0 | 26.2 | 73.7 | 20.9 | 44.2 | 1.22 | 4.12 | 23
CCCCc1ccc(-c2cc(C(=O)O)cc(-c3ccc(Cl)cc3)n2)cc1 | 93.4 | 108 | 14.4 | 9.55 | 12.3 | 43 | 102 | < 0 | < 0 | 0.176 | 8.67 | 40
Cc1cc(-c2ccccc2)c(C(=O)C(=O)Nc2ccc(N3CCN(c4ncc(F)cn4)CC3)cc2)n1C | 90.7 | 72.7 | 10.6 | < 0 | < 0 | 2.18 | 63.9 | 5.9 | 5.39 | < 0 | < 0 | 58.8
COc1cc(Cc2cnc(N)nc2N)cc(OC)c1OC | 111 | 126 | 1.34 | 4.58 | 22.2 | 23.4 | 33.1 | 0.869 | < 0 | < 0 | < 0 | 66.4
NC(=O)C(c1ccccc1)(c1ccccc1)[C@H]1CCCN(CCc2ccc3c(c2)CCO3)C1 | 91.2 | -0.304 | 1.31 | 33.7 | 14 | -5.36 | 68.4 | < 0 | < 0 | 12 | < 0 | 48.5
Fc1ccc(-c2nc(-c3c[nH]c4ccc(Br)cc34)[nH]c2-c2ccc(F)cc2)cc1 | 97.3 | -2.96 | 1.87 | < 0 | < 0 | 74 | 83.7 | < 0 | < 0 | < 0 | < 0 | 27.7
CC(C)(C)NC(=O)[C@@H]1CN(Cc2cnc3occc3c2)CCN1C[C@@H](O)C[C@@H](Cc1ccccc1)C(=O)N[C@H]1c2ccccc2C[C@H]1O | 99.9 | 78.9 | 4.33 | 30.9 | 51.4 | 55.2 | 55.9 | 1.91 | < 0 | 2.7 | 15.5 | 36
O=C(NCc1cccc2ccccc12)c1cccs1 | 101 | 134 | 7.63 | 13.5 | 24.3 | -14.2 | -4.95 | < 0 | < 0 | < 0 | < 0 | -19.8
CC(C)Cn1c(=O)n(C)c(=O)c2c(-c3cncn3C)n(Cc3cccc4ccccc34)nc21 | 92.4 | 102 | 8.23 | 3.5 | 22.5 | 85.2 | 118 | < 0 | < 0 | 11.4 | < 0 | -8.38
NCc1ccc(S(N)(=O)=O)cc1 | 83.8 | 129 | 6.22 | 7.26 | 15.6 | 24 | 96.5 | < 0 | < 0 | < 0 | < 0 | 19.8
COc1ccc(CNC(=O)C(NS(=O)(=O)c2ccc3nc(C)sc3c2)C(C)C)cc1 (stereo not given) | 105 | 75.8 | 3.43 | 48.7 | 50.8 | 81.6 | 111 | < 0 | < 0 | 13.6 | < 0 | 21.7
